Screens from PubChem BioAssay.
Bim-Mcl-1 – inhibitors of Bim peptide binding to Mcl-1, primary screen, biochemical, bead-based flow cytometry, multiplex. inhibition, % at 10 µM. AID 1009, 2008. Bim peptide-Mcl-1 binding. Induced myeloid leukemia cell differentiation protein Mcl-1 (Homo sapiens), Q07820. 0.1% of 190,000 active; in the data active = inhibition above about 40%;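 note: 0% = no compound tracer wells and 100% = peptide blocker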
Target sequence (Q07820 whole entry, looked up): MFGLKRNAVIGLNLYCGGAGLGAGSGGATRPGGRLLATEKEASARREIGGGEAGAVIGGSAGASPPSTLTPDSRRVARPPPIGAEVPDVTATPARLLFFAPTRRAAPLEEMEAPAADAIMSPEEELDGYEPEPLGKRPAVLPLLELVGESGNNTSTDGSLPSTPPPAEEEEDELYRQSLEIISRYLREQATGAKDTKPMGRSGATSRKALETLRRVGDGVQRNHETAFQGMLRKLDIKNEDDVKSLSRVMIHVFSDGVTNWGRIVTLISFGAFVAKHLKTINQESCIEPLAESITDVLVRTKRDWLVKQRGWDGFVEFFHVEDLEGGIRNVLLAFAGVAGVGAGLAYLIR
BCLXL inh – inhibitors of human Bcl-xL, primary screen, biochemical, fluorescence polarization, HTS; Bcl-2-like protein 1 (Homo sapiens), Q07817; GST-Bcl-xL / FITC-Bim BH3 peptide fluorescence polarization; inhibition, % at 10.9 µM; 0.7% of 320,000 active; AID 2129, 2009;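 active = inhibition above the mean of all tested compounds plus 3 SD, cutoff set per campaign, cut at about 30% in these data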;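 note: 0% = DMSO wells and 100% = unlabeled Bim-BH3 peptide competitor; inhibitors lower millipolarization by displacing the labeled peptide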
Mcl1-Bid inh – Mcl-1/Bid binding inhibitors, primary screen, biochemical, TR-FRET, 1536-well; Induced myeloid leukemia cell differentiation protein Mcl-1 (Homo sapiens), Q07820; TR-FRET Mcl-1/Bid-Dy647 peptide binding; inhibition, % at 21.7 µM; 0.97% of 220,000 active; AID 1021, 2008;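 active = compounds that cut the binding signal by more than half at the single screening dose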;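 note: His-tagged Mcl-1 with europium anti-His antibody binding Bid BH3 peptide; 0% = Mcl-1 plus peptide wells and 100% = peptide-only wells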
Mcl1-Noxa inh – Mcl-1/Noxa binding inhibitors, primary screen, biochemical, TR-FRET, 1536-well; TR-FRET Mcl-1/Noxa peptide binding, 2 h; inhibition, % at 21.7 µM; 1.5% of 220,000 active; AID 1022, 2008;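 active = compounds that cut the protein-peptide binding signal by more than 50% relative to plate controls in a single-dose test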;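 note: His-tagged Mcl-1 with rhodamine Noxa BH3 peptide and terbium anti-His antibody; 0% = Mcl-1 plus Noxa peptide wells and 100% = peptide-only wells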
MCL1-BIM inh – inhibitors of MCL1 binding to BIM-BH3, primary screen, biochemical, fluorescence polarization; GST-MCL1 / FITC-Bim-BH3 fluorescence polarization; inhibition, % at 10.9 µM; 0.68% of 320,000 active;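 active = inhibition above the mean inhibition of all tested compounds plus 3 SD, set per campaign, cut at about 40% in these data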;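 note: 0% = DMSO wells and 100% = unlabeled Bim-BH3 peptide control; higher means more loss of mP so more displacement of Bim peptide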
GLD-1 TGE inh – GLD-1/TGE RNA complex disruptors, primary screen, biochemical, fluorescence polarization | purified GLD-1 + fluorescein TGE RNA | AID 2280, 2010 | 0.44% of 320,000 active | Female germline-specific tumor suppressor gld-1 (Caenorhabditis elegans), Q17339 | inhibition, % at 5.96 µM;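 active = percent inhibition above a per-plate cutoff, the plate mean of test compounds plus 3 SD, cut at about 30% in these data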;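 note: 0% = DMSO wells with GLD-1 and probe and 100% = wells lacking GLD-1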
Bcl-xL conf – Bcl-xL inhibitors blocking Bim BH3 binding, confirmation, counter-screen for MCL1 inhibitor project, biochemical, fluorescence polarization; shares compounds with MCL1-BIM inh; 54% of 1,700 active; GST-Bcl-xL / FITC-Bim BH3 peptide FP binding; inhibition, % at 10.9 µM;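 active = inhibition above a cutoff equal to the mean inhibition of all tested compounds plus 3 SD, cut at about 30% in these data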;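 note: 0% = DMSO wells and 100% = unlabeled Bim BH3 control peptide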
MCL1 BIM confirm – inhibitors of MCL1 binding to BIM-BH3, confirmation, biochemical, fluorescence polarization, triplicate; shares compounds with MCL1-BIM inh; GST-MCL1 / FITC-Bim-BH3 fluorescence polarization; inhibition, % at 10.9 µM; 61% of 1,700 active; AID 2168, 2009;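 active = inhibition above the average of all tested compounds plus 3 SD, cut at about 40% in these data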;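 note: 0% = DMSO wells and 100% = unlabeled Bim-BH3 control peptide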
* hit, by the source's call. Most compounds without a hit are left out; they make up all but 2.3% or so of the library.

How did O=C1NC(=S)N(c2ccccc2)C(=O)/C1=C/c1ccco1 do in these assays?
BCLXL inh: 47*; MCL1-BIM inh: 53*; GLD-1 TGE inh: 25; Bcl-xL conf: 18; MCL1 BIM confirm: 24

How did Cc1ccc(CNC2=NCCS2)cc1 do in these assays?
BCLXL inh: 3; Mcl1-Bid inh: -7; Mcl1-Noxa inh: -3; MCL1-BIM inh: 6; GLD-1 TGE inh: 1

Results for CC[N+](CC)(CC)CC ?
BCLXL inh: 11; Mcl1-Bid inh: -49; Mcl1-Noxa inh: -8; MCL1-BIM inh: 50*; GLD-1 TGE inh: 3; Bcl-xL conf: 13; MCL1 BIM confirm: 2

Results for COc1ccc(CCNCC2CCCO2)cc1 (stereo unspecified) ?
BCLXL inh: 4; MCL1-BIM inh: 6; GLD-1 TGE inh: 10

What do the screens show for `CC(Cc1ccccc1)N1C(=O)c2ccccc2C1=O` (stereo unspecified)?
BCLXL inh: 3; MCL1-BIM inh: -4; GLD-1 TGE inh: 5

Results for Cc1ccc(S(=O)(=O)N2CC2(C)CCl)cc1 (stereo unspecified) ?
BCLXL inh: 4; Mcl1-Bid inh: 11; Mcl1-Noxa inh: -8; MCL1-BIM inh: 3; GLD-1 TGE inh: 7

What do the screens show for `S=P(Nn1cnnc1)(c1ccccc1)c1ccccc1`?
Bim-Mcl-1: 0; BCLXL inh: 8; Mcl1-Bid inh: -24; Mcl1-Noxa inh: 3; MCL1-BIM inh: 7; GLD-1 TGE inh: -2

Results for O=c1[nH]c(=S)[nH]c(O)c1N=Nc1ccc(SC(F)F)cc1 ?
BCLXL inh: 4; Mcl1-Bid inh: -25; Mcl1-Noxa inh: 47; MCL1-BIM inh: -3; GLD-1 TGE inh: -12

What do the screens show for `Cc1ccc2c(c1N)C(=O)c1ccccc1C2=O`?
BCLXL inh: 47*; MCL1-BIM inh: 42*; GLD-1 TGE inh: -4

Results for COC(=O)Cn1cc(C=C2C(=O)NC(=O)NC2=O)c2ccccc21 ?
BCLXL inh: -5; MCL1-BIM inh: -6; GLD-1 TGE inh: -17

Results for CCn1cc(C=C2C(=O)NC(=O)NC2=O)c2ccccc21 ?
BCLXL inh: 136*; MCL1-BIM inh: 148*; GLD-1 TGE inh: -14; Bcl-xL conf: 112*; MCL1 BIM confirm: 123*

Results for COc1ccccc1/C=C1\C(=O)NC(=S)N(c2ccccc2)C1=O ?
BCLXL inh: 2; MCL1-BIM inh: 14; GLD-1 TGE inh: -36

How did CCOc1cccc(OCC)c2c(C)[n+](CC3CCCO3)c(C)c1-2 (stereo unspecified) do in these assays?
Bim-Mcl-1: -3; BCLXL inh: 53*; Mcl1-Bid inh: 36; Mcl1-Noxa inh: 27; MCL1-BIM inh: 62*; GLD-1 TGE inh: 32*; Bcl-xL conf: 17; MCL1 BIM confirm: 17
